# In all, about 66,000 compounds went through this assay and about 960 (1.5%) showed an effect of 50% or more. The sample holds strong results, similar compounds and a random draw of the others, so the mix is not that of the screen.
# System: Trypanosoma brucei
# Experiment: Trypanosoma brucei 72 hour study
# Format: functional, organism-based
# Parameters: scale not given: in the data most compounds retested in dose-response had high values
compound,measurement,setting,value
CCn1ncc2c1C(COC)N(C(=O)CCc1ccccc1)CC2.O=C(O)C(F)(F)F (stereo not given),Percent Effect,"30.3 µM, […]",-62.76%
COC[C@@]12CC[C@@H](N3CCOCC3)C[C@H]1CCN(c1ncccc1F)C2,Percent Effect,"30.3 µM, […]",8.261%
COC[C@@]12CC[C@@H](N3CCOCC3)C[C@H]1CCN(c1ncccc1C)C2,Percent Effect,"30.3 µM, […]",-4.564%
COC[C@@]12CC[C@@H](N3CCOCC3)C[C@H]1CCN(c1ncccc1Cl)C2,Percent Effect,"30 µM, 30.03 µM",81.93%
Cl.Cl.O=C(CN1CCN(CC(O)C2CC2)CC1)NCc1ccccc1 (stereo not given),Percent Effect,"30.3 µM, […]",-20.63%
Cn1ccc(CN2CCCC23CCN(Cc2cccc(F)c2)CC3)n1.O=C(O)C(F)(F)F.O=C(O)C(F)(F)F,Percent Effect,"30.3 µM, […]",-80.78%
CCc1cc(C(F)(F)F)c2c(C3CCN(C(=O)COC)CC3)noc2n1,Percent Effect,"30.3 µM, […]",11.66%
O=C(N[C@@H]1CN(CCc2ccc(F)cc2)C[C@H]1O)c1cscn1,Percent Effect,"30.3 µM, […]",8.587%
O=C(O)C(F)(F)F.O=C(O)C(F)(F)F.O=C(c1cccnc1)N1CCn2cc(CN3CCCC3)nc2C1,Percent Effect,"30.3 µM, […]",-57.28%
N#Cc1ccc(C(=O)NCCCNc2ccc(C(F)(F)F)cn2)cc1,Percent Effect,"30 µM, 30.03 µM",0.4176%
N#CC1(C(=O)NCCCNc2ccc(C(F)(F)F)cn2)CCCC1,Percent Effect,"30 µM, 30.03 µM",104.7%
O=C(NCCCNc1ccc(C(F)(F)F)cn1)c1ccccc1,Percent Effect,10 µM,-30.72%
CCCN1C(=O)[C@H]2CC[C@@H]1CN(S(=O)(=O)c1cccc(Cl)c1)C2,Percent Effect,"30.3 µM, […]",-12.81%
Cc1cccc(CN2CCc3onc(CO)c3C2)n1.O=C(O)C(F)(F)F,Percent Effect,"30.3 µM, […]",-52.13%
O=C(O)C(F)(F)F.O=C(O)C(F)(F)F.c1cncc(OCc2noc3c2CN(Cc2ccsc2)CC3)c1,Percent Effect,"30 µM, 30.03 µM",-15.24%
O=C(Nc1cccc(Cl)c1)c1nn(C2CCS(=O)(=O)C2)c2c1CCCC2 (stereo not given),Percent Effect,"30 µM, 30.03 µM",73.39%
O=C(Nc1ccccc1)c1nn(C2CCS(=O)(=O)C2)c2c1CCCC2 (stereo not given),Percent Effect,"30 µM, 30.03 µM",23.09%
O=C(Nc1ccc(Cl)cc1)c1nn(C2CCS(=O)(=O)C2)c2c1CCCC2 (stereo not given),Percent Effect,"30 µM, 30.03 µM",-43.99%
Cc1[nH]c2ccc(CNc3cc(C#N)ccn3)cc2c1C,Percent Effect,"30 µM, 30.03 µM",39.43%
CSCC(C)NCc1ccc2[nH]c(C)c(C)c2c1 (stereo not given),Percent Effect,"30 µM, 30.03 µM",-11.75%
Cc1[nH]c2ccc(CNc3cc(C(N)=O)ccn3)cc2c1C,Percent Effect,"30 µM, 30.03 µM",60.58%
Cc1[nH]c2ccc(CNc3cc(C(=O)NC(C)C)ccn3)cc2c1C,Percent Effect,"30 µM, 30.03 µM",50.33%
COCC(C)NCc1ccc2[nH]c(C)c(C)c2c1 (stereo not given),Percent Effect,"30 µM, 30.03 µM",2.897%
COC(=O)C(C)NCc1ccc2[nH]c(C)c(C)c2c1 (stereo not given),Percent Effect,"30 µM, 30.03 µM",-35.15%
NC[C@H]1CC[C@H](C(NC(=O)CC2CCCCC2)c2ccccn2)CC1 (stereo not given in full),Percent Effect,"30.3 µM, […]",-8.457%
